Structures can show the parent of a compound that is named as a salt. Values without a mark were called inactive.
How the values were obtained:
Settings in all cases: 20 µM
[1] = tested on: Salmonella enterica typhimurium; experiment: growth AUC normalised to DMSO control (fraction of control); higher = less growth inhibition, active = hit call of the paper
Procedure, shortened: (§1)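 Pathogens passaged twice anaerobically were inoculated at a starting OD578 of 0.01 into pre-reduced mGAM plates with drug at 20 μM and 1% DMSO, sealed with breathable membranes. Haemophilus parainfluenzae medium was supplemented with hemin and NAD. OD578 was read hourly for 24 h, with three biological replicates. Growth-curve AUC was computed by the trapezoidal rule up to the exponential-to-stationary transition and normalised to DMSO controls on the same plate.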

[2] = tested on: Shigella flexneri; experiment: as above
Procedure, shortened: as §1

[3] = tested on: Vibrio cholerae; experiment: as above
Procedure, shortened: as §1

[4] = tested on: Yersinia pseudotuberculosis; experiment: as above
Procedure, shortened: as §1

[5] = tested on: P. vulgatus RND KO; experiment: growth AUC normalised to DMSO control (median) (fraction of control); higher = less growth inhibition, active = hit call of the paper
Procedure, shortened: (§2)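 Each strain went through two overnight passages under anaerobic conditions before growth in mGAM in 96-well plates, starting at OD578 0.01, with each compound from the approved-drug library at 20 μM and 1% DMSO. Inside an anaerobic incubator, OD578 was recorded every hour for 24 h. Growth curves were cut off at entry into stationary phase, and the area under the curve was calculated by the trapezoidal rule and normalised to vehicle wells on the same plate. Reported values are medians of three biological replicates.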

[6] = tested on: P. vulgatus WT; experiment: as above
Procedure, shortened: as §2

[7] = tested on: S. enterica typhimurium WT; experiment: as above
Procedure, shortened: as §2

[8] = tested on: S. enterica typhimurium tolC KO; experiment: as above
Procedure, shortened: as §2
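For growth AUC normalised to DMSO control (median) in this document: active when median AUC fell below 0.1.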

| Compound | growth AUC normalised to DMSO control [1] | growth AUC normalised to DMSO control [2] | growth AUC normalised to DMSO control [3] | growth AUC normalised to DMSO control [4] | growth AUC normalised to DMSO control [5] | growth AUC normalised to DMSO control [6] | growth AUC normalised to DMSO control [7] | growth AUC normalised to DMSO control [8] |
| --- | --- | --- | --- | --- | --- | --- | --- | --- |
| CN1CCN2c3ccccc3Cc3ccccc3C2C1 (configuration not stated) [Mianserine hydrochloride] | 0.986 | 0.986 | 0.868 (active) | 0.956 | 1.03 | 1.03 | 0.994 | 1 |
| CN1CCN(CCCN2c3ccccc3Sc3ccc(Cl)cc32)CC1 [Prochlorperazine dimaleate] | 1.01 | 1.02 | 0.947 | 1 | 1.01 | 0.981 | 0.996 | 0.892 |
| Cc1ccc(S(=O)(=O)NC(=O)NN2CCCCCC2)cc1 [Tolazamide] | 1.02 | 1.04 | 1.03 | 0.997 | 1.01 | 1.02 | 1.01 | 0.999 |
| OCCN1CCN(CCCN2c3ccccc3Sc3ccc(Cl)cc32)CC1 [Perphenazine] | 0.99 | 0.975 | 0.91 | 1.01 | 1.01 | 0.989 | 1 | 0.929 |
| Cc1nnc(NS(=O)(=O)c2ccc(N)cc2)s1 [Sulfamethizole] | 0.985 | 0.98 | 0.978 | 1.01 | 1 | 1 | 0.978 | 0.984 |
| CN1C(=O)OC(C)(C)C1=O [Trimethadione] | 0.996 | 0.943 | 0.982 | 0.992 | 0.971 | 0.977 | 0.999 | 1 |
| CCCCN(CCCC)CCC(O)c1cc2c(Cl)cc(Cl)cc2c2cc(C(F)(F)F)ccc12 (configuration not stated) [Halofantrine hydrochloride] | 0.944 | 1.04 | 1.06 | 1.03 | 1.06 | 1.11 | 1.02 | 1.01 |
| CC(C)(C)c1ccc(C(O)CCCN2CCC(C(O)(c3ccccc3)c3ccccc3)CC2)cc1 (configuration not stated) [Terfenadine] | 1.01 | 0.999 | 0.982 | 1.03 | 0.907 | 0.892 | 1.01 | 0.88 |
| Nc1nc(=O)n([C@@H]2CS[C@H](CO)O2)cc1F [(-) Emtricitabine] | 0.995 | 0.961 | 0.993 | 0.981 | 0.983 | 0.986 | 0.998 | 0.993 |
| COC(=O)C1=C(C)NC(C)=C(C(=O)OC)C1c1ccccc1[N+](=O)[O-] [Nifedipine] | 1 | 0.997 | 0.971 | 1 | 0.987 | 0.996 | 1.01 | 0.994 |
| CC(C)COCC(CN(Cc1ccccc1)c1ccccc1)N1CCCC1 (configuration not stated) [Bepridil hydrochloride] | 1 | 0.965 | 0.875 | 1.02 | 0.996 | 0.982 | 0.986 | 0.906 |
| CN1CCN2c3ncccc3Cc3ccccc3C2C1 (configuration not stated) [Mirtazapine] | 0.995 | 1.01 | 1.01 | 1 | 1.03 | 1.02 | 1 | 0.997 |
| C[C@@H](O[C@H]1OCCN(Cc2n[nH]c(=O)[nH]2)[C@H]1c1ccc(F)cc1)c1cc(C(F)(F)F)cc(C(F)(F)F)c1 [Aprepitant] | 0.993 | 0.978 | 0.985 | 0.976 | 0.0129 (active) | 0.0137 (active) | 0.994 | 0.997 |
| N=C(N)N1CCc2ccccc2C1 [Debrisoquin sulfate] | 0.995 | 0.975 | 1.01 | 1.01 | 1.02 | 1.01 | 1 | 1 |
| CC(=O)CCCCn1c(=O)c2c(ncn2C)n(C)c1=O [Pentoxifylline] | 1 | 0.979 | 0.967 | 0.989 | 0.983 | 0.99 | 1 | 0.987 |
| C[C@]12CC[C@@H]3c4ccc(OS(=O)(=O)O)cc4CC[C@H]3[C@@H]1CCC2=O [Estropipate piperazine salt] | 0.985 | 0.974 | 0.991 | 0.965 | 0.987 | 0.983 | 0.997 | 0.996 |
| CCC(=O)OCC(=O)[C@@]1(OC(=O)CC)[C@H](C)C[C@H]2[C@H]3[C@H]([C@@H](O)C[C@@]21C)[C@@]1(C)C=CC(=O)C=C1C[C@H]3Cl [Alclometasone dipropionate] | 1 | 0.974 | 0.999 | 1.01 | 1.03 | 1.04 | 1 | 1 |
| CCc1oc2ccccc2c1C(=O)c1cc(Br)c(O)c(Br)c1 [Benzbromarone] | 1.01 | 0.989 | 0.989 | 0.996 | 0.57 | 0.699 | 1 | 0.925 |
| CC(=O)Oc1cc(C(C)C)c(OCCN(C)C)cc1C [Moxisylyte hydrochoride] | 0.992 | 0.992 | 0.991 | 0.99 | 0.999 | 1 | 1.01 | 1 |
| C[C@@H]1C[C@H]2[C@@H]3C[C@H](F)C4=CC(=O)C=C[C@]4(C)[C@@]3(F)[C@@H](O)C[C@]2(C)[C@@]1(O)C(=O)CO [Flumethasone] | 0.995 | 0.994 | 0.997 | 0.993 | 1.01 | 1.02 | 0.997 | 1.01 |
| C[C@@H]1C[C@H]2[C@@H]3CCC4=CC(=O)C=C[C@]4(C)[C@@]3(Cl)[C@@H](O)C[C@]2(C)[C@@]1(OC(=O)c1ccco1)C(=O)CCl [Mometasone furoate] | 1.02 | 1.07 | 1.01 | 1.03 | 1.04 | 1.06 | 1.01 | 0.991 |
| CC(=O)O[C@]1(C(C)=O)CC[C@H]2[C@@H]3C=C(C)C4=CC(=O)CC[C@@H]4[C@H]3CC[C@@]21C [Nomegestrol acetate] | 0.991 | 1.03 | 1.06 | 1.01 | 0.963 | 1 | 1.03 | 0.94 |
| CO[C@@H]1[C@@H](O[C@@H]2O[C@H](C)[C@@H](O[C@H]3C[C@@](C)(O)[C@@H](OC(=O)CC(C)C)[C@H](C)O3)[C@H](N(C)C)[C@H]2O)[C@@H](CC=O)C[C@@H](C)[C@@H](O)/C=C/C=C/C[C@@H](C)OC(=O)C[C@H]1OC(C)=O [Josamycin] | 0.937 (active) | 0.995 | 0.0145 (active) | 0.971 | 0.0124 (active) | 0.00854 (active) | 0.967 | 0.0649 (active) |
| O=C(O)c1ccccc1C(=O)Nc1ccc(S(=O)(=O)Nc2nccs2)cc1 [Phthalylsulfathiazole] | 1.01 | 1.01 | 1.03 | 0.997 | 1.03 | 1.03 | 0.993 | 0.998 |
| NC[C@@H]1O[C@H](O[C@H]2[C@@H](O)[C@H](O[C@@H]3[C@@H](O)[C@H](N)C[C@H](N)[C@H]3O[C@H]3O[C@H](CO)[C@@H](O)[C@H](O)[C@H]3N)O[C@@H]2CO)[C@H](N)[C@@H](O)[C@@H]1O [Paromomycin sulfate] | 1.01 | 0.993 | 1.01 | 0.997 | 1 | 0.991 | 1 | 1 |
| C=CC[N@@+]12CC[C@@]34c5ccccc5N5/C=C6/[C@H]7C[C@H]8[C@@]9(CC[N@@+]8(CC=C)C/C7=C/CO)c7ccccc7N(/C=C(/[C@@H](C[C@@H]31)/C(=C\CO)C2)[C@H]54)[C@@H]69 [Alcuronium chloride] | 0.94 | 1 | 1.09 | 1.03 | 1.05 | 1.06 | 1.01 | 1 |
| COc1cc2nc(N3CCN(C(=O)C4CCCO4)CC3)nc(N)c2cc1OC (configuration not stated) [Terazosin hydrochloride] | 0.998 | 0.96 | 0.989 | 0.989 | 1.03 | 1.04 | 1 | 1.01 |
| Oc1ccc(OCc2ccccc2)cc1 [Monobenzone] | 0.975 | 0.941 | 0.982 | 0.974 | 0.981 | 0.992 | 0.996 | 0.977 |
| CCN1CCN(C(=O)N[C@@H](C(=O)N[C@@H]2C(=O)N3C(C(=O)O)=C(CSc4nnnn4C)CS[C@H]23)c2ccc(O)cc2)C(=O)C1=O [Cefoperazone dihydrate] | 0.0254 (active) | 0.0208 (active) | 0.0794 (active) | 0.16 (active) | 0.00991 (active) | 0.00365 (active) | 0.144 | 0.00245 (active) |
